# Sampled rows, rich in hits. Any-hit rate of the full collection: about 16%.
# TDP1 inh: qHTS Assay for Inhibitors of Tyrosyl-DNA Phosphodiesterase (TDP1) | Tyrosyl-DNA phosphodiesterase 1 (Homo sapiens), Q9NUW8 | recombinant TDP1, AlphaScreen DNA substrate cleavage | Potency, µM (doses to about 130 µM), for the others: at the highest dose activity change, negative = inhibition, actives largely listed as inhibitors | hit rate 0.28% among 350,000 | AID 485290, 2010; also: potency is read from the fitted curve at half-maximal effect; % is scaled to controls: 0 for no effect and ±100 for the full control effect; nearly all actives have a fitted effect of over 40% in size
# Target sequence (Q9NUW8 whole entry, looked up): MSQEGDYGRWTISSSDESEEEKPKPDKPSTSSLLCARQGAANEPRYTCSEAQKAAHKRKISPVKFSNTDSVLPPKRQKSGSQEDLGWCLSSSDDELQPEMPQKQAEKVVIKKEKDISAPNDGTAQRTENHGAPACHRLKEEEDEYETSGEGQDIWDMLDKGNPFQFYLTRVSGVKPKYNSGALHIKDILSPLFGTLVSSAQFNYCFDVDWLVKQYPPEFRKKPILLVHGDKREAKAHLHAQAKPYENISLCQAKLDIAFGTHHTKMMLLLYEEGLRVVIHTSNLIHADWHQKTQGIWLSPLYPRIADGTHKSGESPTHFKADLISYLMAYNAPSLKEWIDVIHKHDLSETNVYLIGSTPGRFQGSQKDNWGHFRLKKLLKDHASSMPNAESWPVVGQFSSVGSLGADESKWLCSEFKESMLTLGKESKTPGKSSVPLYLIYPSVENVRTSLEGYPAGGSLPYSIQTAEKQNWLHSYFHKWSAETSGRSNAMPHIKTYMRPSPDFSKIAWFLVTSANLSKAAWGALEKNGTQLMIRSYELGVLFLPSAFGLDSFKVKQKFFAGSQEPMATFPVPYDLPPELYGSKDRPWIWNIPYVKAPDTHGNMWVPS
#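 Compounds were preincubated with Tdp1 (1 nM final) for 15 min at room temperature before substrate (15 nM final) started a 5 min reaction; beads (10 ug/ml final) were then added for 10 min before AlphaScreen detection.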
# DT40 TDP1 CPT: qHTS for Inhibitors of human tyrosyl-DNA phosphodiesterase 1 (TDP1): qHTS in cells in presence of CPT; chicken DT40 Tdp1-/-;hTDP1 cells + 20 nM CPT, ATP luminescence, 48 h; Potency, µM (series often up to 46.2 µM), without a hit: top-dose activity change, negative = growth inhibition, actives largely listed as inhibitors; hit rate 12% among 420,000; AID 686979, 2013; also: potency is read from the fitted curve at half-maximal effect; % is scaled to controls: 0 for no effect and ±100 for the full control effect; nearly all actives have a fitted effect of over 55% in size
#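 Cell growth measured by CellTiter-Glo luminescence after a minimum 48 h, 37 C compound exposure with 20 nM CPT in Tdp1-knockout DT40 cells stably expressing hTDP1, seeded 400/well; qHTS titration format.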
# miR-21 reporter: qHTS Assay for Modulators of miRNAs and/orActivators of miR-21. HeLa miR-21 FLuc reporter, luciferase, 48 h. Potency, µM (highest dose often 38.3 µM), inactives show at the highest dose activity change, positive = activation, hits mostly activators. 340,000 tested, under 10 active. AID 2288, 2010;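 also: % of control where 0% means no effect; miR-21 action dims this reporter so a rising signal means less miR-21 action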
#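 HeLa miR-21-FLuc reporter line, endogenous miR-21; 2000 cells/well in DMEM/10% FBS; compound titration up to ~40uM final, 48 h, 37 degree Celsius; luciferase detection reagent, 15 min lysis, CCD luminescence.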
# uPA generation: qHTS for Inhibitors of Cell Surface uPA Generation. cell surface uPA generation assay, qHTS. Potency, µM (titrated, usually from 38.3 µM), for the others: at the highest dose activity change, negative = inhibition, actives largely listed as inhibitors. hit rate 0.31% among 330,000; active = well fitted inhibition curve with a large enough effect; inconclusive = small, poorly fitted or top-dose-only effect; inactive = no such curve, though single readings can be large or run the other way; tested in mouse RAW 264.7 cells; also: potency is read from the fitted curve at half-maximal effect; % is scaled to controls: 0 for no effect and ±100 for the full control effect; nearly all actives have a fitted effect of over 55% in size
# DT40 TDP1 no CPT: qHTS for Inhibitors of human tyrosyl-DNA phosphodiesterase 1 (TDP1): qHTS in cells in absence of CPT. DT40 Tdp1-/- hTDP1 cells, no CPT, ATP luminescence, 48 h. Potency, µM (doses to about 46.2 µM), for the others: at the top dose activity change, negative = growth inhibition, usual class: inhibitors. AID 686978, 2013. hit rate 15% among 420,000; also: potency is read from the fitted curve at half-maximal effect; % is scaled to controls: 0 for no effect and ±100 for the full control effect; nearly all actives have a fitted effect of over 55% in size
#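 Cells were dispensed at 400 per well, compounds added by pin tool, plates incubated ≥48 hr at 37 °C, then CellTiter-Glo added for 30 min at room temperature before luminescence reading. Line: DT40 Tdp1-/- complemented with hTDP1; camptothecin omitted.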
# The depositor's hits bear a star; ? = inconclusive; · = not tested or not shown; [ ] = remark or other dose. Unless noted, calls follow the shape of the dose curve; as a rule, active = well fitted curve in the direction sought with a large enough effect; inconclusive = small, poorly fitted or top-dose-only effect, or another doubt; inactive = no such curve, though single readings can be large; an effect the other way counts as inactive or inconclusive.
SMILES,TDP1 inh,DT40 TDP1 CPT,miR-21 reporter,uPA generation,DT40 TDP1 no CPT
CC(=O)Nc1cc(-c2ccc(CO)cc2)cn2c(-c3ccc(F)cc3)cnc12,·,16.4µM*,·,·,16.4µM*
COc1ccc(CNC(=O)CCN2C(=O)c3ccncc3C2=O)cc1OC,2.5%,29.7%,1.5%,-0.1%,22.8%
Cc1ccc(-n2c(C)cc(C(=O)CSc3nnnn3C)c2C)cc1,8.3%,18.4µM*,-13.6%,-2.4%,20.6µM*
COc1ccc(S(=O)(=O)Nc2cccc3cccnc23)cc1,-2.4%,·,·,·,·
COc1cc(OC)cc(-n2nnnc2SCC(=O)Nc2ccc(C(C)=O)cc2)c1,1.5%,-9.5%,-1.8%,2.5%,-3.3%
COc1ccc(Nc2nnc(-c3ccc(C)c(S(=O)(=O)NCc4nc5ccccc5[nH]4)c3)c3ccccc23)cc1,·,20.6µM*,-6.1%,·,10.3µM*
NC(=O)c1ccccc1NC(=O)Nc1cccc(Cl)c1Cl,2.2%,5.8µM*,1.4%,-5.7%,9.2µM*
O=[N+]([O-])c1ccc(N2CCN(Cc3ccncc3)CC2)cc1,5.4%,?,13.6%,-0.5%,18.4µM*
COc1ccc(OCCn2c(C)nc3cc(C)c(C)cc32)cc1,5.7%,14.6µM*,-12.7%,·,20.6µM*
Cc1[nH]n(-c2ccccc2)c(=O)c1/C=N/NC(=O)c1ccc(O)cc1O,·,?,-23.8%,12.1%,20.6µM*
COc1cccc(CN(C(=O)c2oc3cc(C)ccc3c2C)C2CCS(=O)(=O)C2)c1 (stereo not given),7.4%,?,-11.6%,·,18.4µM*
CCCCCCSc1nc2c(c(=O)[nH]c(=O)n2C)n1C,2.0%,?,-10.9%,11.7%,20.6µM*
Cc1nnc(NC(=O)CCC(=O)N2CCN(CCOc3cccc4ccccc34)CC2)s1,·,?,0.7%,2.5%,23.1µM*
Cc1oc(-c2ccc(Cl)cc2)nc1CN1CCCC(C(=O)NCCCN2CCCC2=O)C1 (stereo not given),-1.3%,8.2µM*,8.4%,-26.9%,8.2µM*
O=C(CN1C(=O)C(c2ccc(F)cc2)=NC12CCCCCC2)Nc1ccccc1Cl,0.0%,?,?,·,23.1µM*
CC1CCN(CC(O)CN2c3ccccc3Sc3ccccc32)CC1 (stereo not given),·,?,23.6%,-1.5%,18.4µM*
Cc1cc(Cl)ccc1C(=O)C1CCCN(C(=O)CCn2cncn2)C1 (stereo not given),1.7%,?,-3.5%,-6.1%,-12.1%
C=CCn1c(=N)c(C(=O)NCCCOC)cc2c(=O)n3cccc(C)c3nc21,3.1%,?,-0.5%,-8.0%,?
COCCCNc1oc(-c2cccs2)nc1S(=O)(=O)c1ccc(C)cc1,8.2%,-3.6%,-3.2%,5.0%,-20.3%
CCCn1c(-c2ccc(S(=O)(=O)N3CCOCC3)cc2)csc1=Nc1ccc(OCC)cc1,11.0%,4.11µM*,-0.9%,·,2.91µM*
COC(=O)c1ccc(NC(=O)CC2C(=O)N(c3ccc(Cl)cc3)C(=O)N2Cc2ccco2)cc1 (stereo not given),11.3%,16.4µM*,2.1%,·,18.4µM*
Cc1c(Cl)cccc1NC(=O)Nc1ccccc1C(N)=O,0.0%,4.11µM*,5.8%,?,6.51µM*
CC(C)N(C(=O)Cn1c(-c2cccnc2)ccc(C#N)c1=O)C(C)C,·,-4.7%,3.2%,-3.2%,-0.3%
CCN(CC)c1ncnc2ccc(Br)cc12,-1.9%,?,7.3%,2.8%,?
CCOC(=O)N1CCN(S(=O)(=O)c2ccc(C)cc2)CC1,4.1%,-7.0%,-3.5%,1.7%,-15.5%
CCSc1nc2sc3c(c2c(=O)n1-c1ccccc1)CCN(C)C3,·,?,1.1%,0.1%,?
Cc1ccc(-c2nnc(Nc3ccc(O)cc3)c3ccccc23)cc1S(=O)(=O)N1CCCCC1,4.8%[12.3 µM],7.31µM*,3.1%,·,18.4µM*
O=C(c1ccc(CS(=O)Cc2ccc(Cl)cc2)o1)N1CCN(c2ccccc2)CC1 (stereo not given),7.6%,-14.8%,8.5%,-4.1%,-22.1%
CCOc1ccc(N2CC(NC(=O)C(=O)c3c[nH]c4ccccc34)CC2=O)cc1 (stereo not given),0.0%,-24.9%,5.3%,·,?

# Assay outcomes deposited in PubChem by National Center for Advancing Translational Sciences (NCATS).
